Source: PubChem BioAssay
HTT cytoprotect: protects HTT-Q103 PC12 cells, measured by ATP. 0.14% of 230,000 active. Potency, µM (series often up to 56.4 µM), actives largely listed as activators. PC12 HTT-Q103 induced, cytoprotection, ATP luminescence, 40 h; further: nearly all actives have a fitted effect of over 45% in size
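Quantitative HTS on tebufenozide-induced (100 nM) PC12 cells expressing HTTQ103 exon 1–GFP; compounds tested as a concentration series; survival measured via cellular ATP.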
Tau fluor counter: counter-screen for tau fibril formation inhibitors. Potency, µM (top dose mostly 57.7 µM). 0.93% of 280,000 active. AID 1463. tau K18 P301L Alexa594 fluorescence, heparin fibrillization; further: nearly all actives have a fitted effect of over 55% in size
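Human K18 P301L tau (15 uM unlabeled plus 0.24 uM Alexa 594-labeled, final) in 100 mM sodium acetate pH 7 was mixed with compound and 20 uM heparin and incubated 6 hr at 37 C.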
HTT aggregate: inhibitors of mutant huntingtin aggregate formation in PC12 cells | PC12 HttQ103-GFP aggregates, Acumen cytometry, 40 h | Potency, µM (highest dose often 46.1 µM), usual class: inhibitors | 1.1% of 220,000 active; further: nearly all actives have a fitted effect of over 60% in size
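Compounds (qHTS titration) were added to PC12 cells expressing an ecdysone-driven HTT exon 1 Q103–GFP fusion after induction with 100 nM tebufenozide. Aggregate formation was measured as GFP objects in cell lysates.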
Tau fibril ThT: inhibitors of human tau fibril formation, thioflavin T binding | Potency, µM (highest dose often 57.4 µM), most hits filed as inhibitors | AID 1460 | P10636 | recombinant tau K18 P301L (four-repeat tau fragment), heparin-induced fibrillization, ThT fluorescence | 2.1% of 270,000 active; further: nearly all actives have a fitted effect of over 55% in size
Target sequence (P10636 561-689 P618L limits assumed): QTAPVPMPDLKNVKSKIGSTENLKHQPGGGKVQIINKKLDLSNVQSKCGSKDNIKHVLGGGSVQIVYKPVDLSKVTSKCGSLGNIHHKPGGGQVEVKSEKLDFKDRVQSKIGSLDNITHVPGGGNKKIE
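Aggregation was driven by heparin (20 uM final) acting on recombinant tau […] bearing P301L in 100 mM sodium acetate pH 7; fibrils were detected with Thioflavin T.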
Tau fibril FP: tau fibrillization inhibition (FP). K18 P301L tau heparin fibrillization, Alexa594 FP, 6 h. Potency, µM (titrated, usually from 57.7 µM), hits mostly inhibitors. 0.39% of 280,000 active. AID 1468; further: nearly all actives have a fitted effect of over 55% in size
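Quantitative HTS format: compounds meet 15 uM recombinant K18 P301L tau and Alexa 594-tau tracer in 100 mM sodium acetate pH 7; 20 uM heparin triggers fibrillization at 37 C over 6 hr; FP gives the signal.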
Numbers stand for hits; n = inactive; u = inconclusive; x = no result given; ! = not confirmed by another sample; [ ] = another dose, or the depositor's remark. Sampled rows, rich in hits. Any-hit rate of the full collection: about 3.7%. The call rests on the fitted dose curve; in most records, active means well fitted curve in the direction sought with a large enough effect; inconclusive means small, poorly fitted or top-dose-only effect, or another doubt; inactive means no such curve, though single readings can be large; an effect the other way counts as inactive or inconclusive.

SMILES | HTT cytoprotect | Tau fluor counter | HTT aggregate | Tau fibril ThT | Tau fibril FP
O=C1c2cccc3cc([N+](=O)[O-])cc(c23)C(=O)N1CCN1CCCC1 | n[10 µM] | u | u | x | n
Cc1ccc(NC(=O)NCc2c(-n3cccc3)sc3c2CCCC3)c(Cl)c1 | x | n | x | n | n
CN(c1cccc(Cl)c1)S(=O)(=O)c1cccc(C(=O)Nc2nc3ccccc3[nH]2)c1 | n[1.9 µM] | u | 20µM | n | n
O=C(CSc1nnc(SCc2ccccc2Cl)s1)N/N=C/c1c[nH]c2ccccc12 | u | 14µM[quencher] | n | n | u
CCCCC[C@H](O)C/C=C1/C(=O)C=C[C@@H]1C/C=C\CCCC(=O)O | 11µM | n | x | u | n
Cc1cccnc1CN1CCN(C(=O)c2cc(COc3ccc4ncccc4c3)on2)CC1 | n | n | 6.3µM | u | n
C[C@H](NCCN(C)C)[C@@H]1CCC2C3CCc4cc(O)ccc4[C@H]3CCC21C (stereo not given in full) | n[10 µM] | x | x | x | x
CC(C)(N)C(=O)N[C@@H]1C(=O)N2[C@@H]1SC(C)(C)[C@H]2C(=O)O | n[10 µM] | x | x | x | x
CCCCOc1ccc(C2=NC(c3ccncc3)=Nc3ccc(Br)cc3N2)cc1 | x | u | x | u | n
CCOc1ccc2c(c1)c(=O)c(C(=O)c1ccc(CC)cc1)cn2CC(=O)Nc1ccc2c(c1)OCCO2 | x | n | x | n | n
Cc1ccc2nc3sc(C(=O)NCCCN(C)c4ccccc4)cc3cc2c1 | x | u | x | u | n
O=C(NN1C(=O)/C(=C/C=C/c2ccco2)SC1=S)c1ccccc1O | n[10 µM] | u | n[9.22 µM] | 7.1µM | u
Cc1ccc(OCC(=O)c2ccc(Cl)s2)c([N+](=O)[O-])n1 | n[10 µM] | u | n | 14.1µM | u
CCc1oc(C(=O)O)cc1COC | n[10 µM] | n | n | n | n
COc1ccccc1[C@H]1C(c2cccc(C)c2)=NN(c2ccccc2)[C@@H]1CO | x | u | x | n | u
Cc1ccc(NC(=O)Cn2c(=O)n(Cc3ccc(C(=O)NCc4ccc5c(c4)OCO5)cc3)c(=O)c3ccccc32)cc1 | x | n | x | n | 32µM
Cn1nc(C(F)(F)F)c(C#N)c1N1CCN(c2ccccc2F)CC1 | n | n | n | n | n
CC(C)(Oc1ccc(Cl)cc1)C(=O)Nc1nc2ccc(S(C)(=O)=O)cc2s1 | x | n | x | n | n
COc1cc2nc(N3CC=[N+](C(=O)c4ccco4)CC3)nc(N)c2cc1OC | n[1.9 µM] | x | x | x | x
CO[C@H](C(=O)[C@@H](O)[C@@H](C)O)C1Cc2cc3cc(O[C@H]4C[C@@H](O[C@H]5C[C@@H](O)[C@H](O)[C@@H](C)O5)[C@@H](O)[C@@H](C)O4)c(C)c(O)c3c(O)c2C(=O)[C@H]1O[C@H]1C[C@@H](O[C@H]2C[C@@H](O[C@H]3C[C@](C)(O)[C@H](O)[C@@H](C)O3)[C@H](O)[C@@H](C)O2)[C@H](O)[C@@H](C)O1 (stereo not given in full) | n | x | 0.22µM | x | x
O=C1Nc2cc(Cl)cnc2N2CCCC12 (stereo not given) | n[10 µM] | u | n | 14µM | u
Oc1ccc(-c2csc(-c3cccnc3)n2)c(O)c1 | n | n | n | u | n
COc1cc(/C=N/NC(=O)Cc2csc(C)n2)ccc1OCC(C)C | n[10 µM] | n | n | n | n
O=C1CC(c2ccccc2)Cc2nc3nc(C(F)(F)F)nn3cc21 (stereo not given) | n | n | 13µM | n | n
CCCOc1ccc(/C=C/C(=O)Nc2sc(C)c(C)c2C(=O)OCC)cc1OC | x | n | x | 28µM | u
SMILES | HTT cytoprotect | Tau fluor counter | HTT aggregate | Tau fibril ThT | Tau fibril FP
COc1ccc(C(=O)/C=C2\Sc3ccccc3N2C)cc1 | n[10 µM] | n | n[9.22 µM] | u | n
Oc1ccc(N2CCN(c3ncnc4sc5c(c34)CCC5)CC2)cc1 | n[10 µM] | u | 11.2µM | u | n
CN(C)CCNC(=O)/C(=C/c1ccc(-c2ccc(Cl)cc2)o1)NC(=O)c1ccccc1 | n[0.074 µM] | n | 3.2µM | n | n
COc1ccc(Nc2ncc(C(=O)N3CCN(c4ccc(OC)cc4)CC3)c3ccccc23)cc1 | x | 14.1µM[quencher] | x | u | u
CCc1ccc(N=c2c([N+](=O)[O-])nn(-c3ccc4c(c3)OCCO4)n2O)cc1 | n | u | n | 11.2µM | n
COc1ccc(C2CC(C(F)(F)F)n3nc(C(=O)NCc4c(C)nn(C)c4C)c(Cl)c3N2)cc1 (stereo not given) | n | n | 8.9µM | n | n
CNC(=S)N(CCc1c(C)[nH]c2ccc(C)cc12)Cc1ccco1 | x | u | n | u | u
COc1ccc(C(=O)N2c3cc4c(cc3C(C)=CC2(C)C)OCO4)cc1 | n | u | 11µM | u | n
O=c1c(O)cc(C2Oc3cc(O)cc(O)c3CC2O)cc2c(C3Oc4cc(O)cc(O)c4CC3O)cc(O)c(O)c12 (stereo not given) | x | 8.91µM[quencher] | x | 0.501µM | 1µM
NC(=O)c1c(NC(=O)c2noc3c2CCCC3)sc2c1CCCC2 | x | n | x | 28µM | u
CCOc1ccc(OC(=O)c2cn(-c3ccc(C)cc3)c(=O)c3ccccc23)cc1 | x | n | x | n | n
Oc1[nH]c2ccccc2c1N=Nc1ccc(F)cc1 | n[10 µM] | n | n | 2µM | n
CCN(CC)C(=O)C1CCCN(C(=O)Nc2ccc3nsnc3c2)C1 (stereo not given) | n | n | n | 14.1µM | u
CN1CC=C2C(C#N)=C(N)C(C#N)(C#N)C(c3ccsc3)C2C1 (stereo not given) | n | n | n | 16µM | u
S=C(Nc1ccc2nsnc2c1)N1CCCCC1 | x | n | n | u | u
CCCCC/C=C\C/C=C\C/C=C\C/C=C\CCCCCC(N)=O | n | n | x | n | n
COc1ccccc1Nc1c2c(nc3ccc(NC(=O)/C=C/c4cccc(OC)c4OC)cc13)CCCC2 | x | u | x | 14µM | n
CC(/C=C/c1ccc(N(C)C)cc1)=N\N=C1\NC(=O)CC(C(=O)Nc2ccccc2)S1 (stereo not given) | n[10 µM] | u | n | u | n
COC(=O)C1=C(C)N(CCc2c[nH]c3ccccc23)C(=O)/C1=C\N(C)C | n | u | n[9.22 µM] | 14µM | n
COc1ccc2nc(C)cc(SCC(=O)N/N=C/c3ccc(O)c(O)c3)c2c1 | x | u | n | u | n
O=C(c1ccco1)N1CCn2cccc2C1c1ccccc1 (stereo not given) | 0.891µM | n | n | n | n
COc1ccccc1C(=O)Nc1nnc(-c2ccc3c(c2)CCCC3)o1 | n | n | 20µM | u | n
O=C(NC1CCCCCCC1)c1cc(COc2ccc3ncccc3c2)on1 | n | n | 3.2µM | u | n
CCCCCCCC1=Cc2ccccc2C(C(C(C)=O)C(=O)OC)N1C(=O)OC (stereo not given) | n[10 µM] | n[11.6 µM] | x | n[11.5 µM] | n[11.6 µM]
COC(=O)N1CCC2(CCCN(c3ncccn3)C2)CC1 | n | x | x | x | x
SMILES | HTT cytoprotect | Tau fluor counter | HTT aggregate | Tau fibril ThT | Tau fibril FP
O=C(CSc1c2c(nc3ccccc13)CCC2)N1CCCC1 | 10µM | n | u | u | n
COc1ccc(N/C=C/C(=O)C(F)(F)F)cc1 | n[10 µM] | n | n | n | n
Cc1ccc(-n2c(-c3ccccc3)c[n+]3c2CCC3)cc1 | n | n | 8.91µM | n | n
COc1ccccc1C1CCN(Cc2cccc([N+](=O)[O-])c2)CC1 | n[10 µM] | n | n[9.22 µM] | n | n
Oc1ccc(NCc2ccccc2OCc2ccccc2)cc1 | x | 10µM[quencher] | n | 14µM | 13µM!
CCc1ccc2oc(-c3ccc(C)c(NC(=O)c4ccc(C#N)cc4F)c3)nc2c1 | x | n | x | n | n
CCOC(=O)c1ccc(NC(=O)N2CCN(CCc3ccccc3)CC2)cc1 | n[0.074 µM] | n | n | n | n
Cc1ccc(C(=O)NCC(=O)OCc2cc(=O)n3c(C)csc3n2)cc1 | x | n | x | n | n
CCOc1ccc(C(=O)Nc2ccc3nc(Nc4cccc(C(F)(F)F)c4)cc(C)c3c2)cc1OCC | x | 3.5µM[quencher] | x | u | n
